From PubChem BioAssay (NCATS)
Results filed as inconclusive are left out. Where a call stands in place of a potency, no number is given. Calls of active or inactive are those of the source. Calls follow the shape of the dose curve; as a rule, active = well fitted curve in the direction sought with a large enough effect; inconclusive = small, poorly fitted or top-dose-only effect, or another doubt; inactive = no such curve, though single readings can be large; an effect the other way counts as inactive or inconclusive. Peptide text beside a SMILES is read from it.

Assay: Quantitative highthroughput screen to assess conditional lethalithy of NOMO1 cells grown in RPMI1640 with untreated serum (RPMI+s) (AID 1963876); also: nearly all actives have a fitted effect of over 35% in size
Conditions: NOMO1 AML cells in RPMI+serum, CellTiter-Glo viability, 48 h; series mostly up to 45.8 µM
How it was run: (§1)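 Each medium arm—HPLM with 10% dialyzed FBS, or RPMI1640 with 5 mM glucose and 10% untreated or dialyzed FBS—was screened against an 11-point, 3-fold compound titration for 48 h at 37 °C, with CellTiter-Glo luminescence as endpoint.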

Structure (SMILES)	Potency
Cn1c(N2CCCCS2(=O)=O)nc(C(=O)NCc2ccc(F)cc2)c(O)c1=O	inactive
Nc1ccn([C@@H]2CS[C@H](CO)O2)c(=O)n1	inactive
CN(C)CC(=O)N1CCC(c2ccc(NC(=O)c3ncc(C#N)[nH]3)c(C3=CCCCC3)c2)CC1	inactive
N[C@@H]1CONC1=O	inactive
Cc1nc2c([nH]1)CCN(C(=O)c1ccc(NC(=O)c3ccccc3-c3ccccc3)cc1)c1ccccc1-2	inactive
COC(=O)[C@H](Cc1ccccc1)NC(=O)[C@@H](N)CC(=O)O (H-Asp-Phe-OMe)	inactive
CCC(C)(Oc1ccc(C2(c3ccc(OC(C)(CC)C(=O)O)cc3)CCCCC2)cc1)C(=O)O (stereo not given)	inactive
Nc1ccc(S(N)(=O)=O)cc1	inactive
CNS(=O)(=O)CCc1ccc2[nH]cc(C3CCN(C)CC3)c2c1	inactive
CCOCC(O)COc1ccc(NC(=O)CC[S+](C)C)cc1 (stereo not given)	inactive

Assay: Quantitative highthroughput screen to assess conditional lethalithy of NOMO1 cells grown in RPMI1640 with dialyzed fetal bovine serum (RPMI+ds) (AID 1963877); also: nearly all actives have a fitted effect of over 30% in size
Conditions: NOMO1 in RPMI+dialyzed FBS viability, ATP luminescence, 48 h; series mostly up to 45.8 µM
How it was run: as §1

Structure (SMILES)	Potency
Cn1c(N2CCCCS2(=O)=O)nc(C(=O)NCc2ccc(F)cc2)c(O)c1=O	inactive
Nc1ccn([C@@H]2CS[C@H](CO)O2)c(=O)n1	inactive
CN(C)CC(=O)N1CCC(c2ccc(NC(=O)c3ncc(C#N)[nH]3)c(C3=CCCCC3)c2)CC1	inactive
N[C@@H]1CONC1=O	inactive
Cc1nc2c([nH]1)CCN(C(=O)c1ccc(NC(=O)c3ccccc3-c3ccccc3)cc1)c1ccccc1-2	inactive
COC(=O)[C@H](Cc1ccccc1)NC(=O)[C@@H](N)CC(=O)O (H-Asp-Phe-OMe)	inactive
CCC(C)(Oc1ccc(C2(c3ccc(OC(C)(CC)C(=O)O)cc3)CCCCC2)cc1)C(=O)O (stereo not given)	inactive
Nc1ccc(S(N)(=O)=O)cc1	inactive
CNS(=O)(=O)CCc1ccc2[nH]cc(C3CCN(C)CC3)c2c1	inactive
CCOCC(O)COc1ccc(NC(=O)CC[S+](C)C)cc1 (stereo not given)	inactive

Assay: Quantitative highthroughput screen to assess conditional lethalithy of NOMO1 cells grown in Human Plasma-Like Medium with dialyzed fetal bovine serum (HPLM+ds) (AID 1963878); also: nearly all actives have a fitted effect of over 35% in size
Conditions: NOMO1 AML cells in HPLM+ds, CellTiter-Glo viability, 48 h; series mostly up to 45.8 µM
How it was run: as §1

Structure (SMILES)	Potency
Cn1c(N2CCCCS2(=O)=O)nc(C(=O)NCc2ccc(F)cc2)c(O)c1=O	inactive
Nc1ccn([C@@H]2CS[C@H](CO)O2)c(=O)n1	inactive
CN(C)CC(=O)N1CCC(c2ccc(NC(=O)c3ncc(C#N)[nH]3)c(C3=CCCCC3)c2)CC1	inactive
N[C@@H]1CONC1=O	inactive
Cc1nc2c([nH]1)CCN(C(=O)c1ccc(NC(=O)c3ccccc3-c3ccccc3)cc1)c1ccccc1-2	inactive
COC(=O)[C@H](Cc1ccccc1)NC(=O)[C@@H](N)CC(=O)O (H-Asp-Phe-OMe)	inactive
CCC(C)(Oc1ccc(C2(c3ccc(OC(C)(CC)C(=O)O)cc3)CCCCC2)cc1)C(=O)O (stereo not given)	inactive
Nc1ccc(S(N)(=O)=O)cc1	inactive
CNS(=O)(=O)CCc1ccc2[nH]cc(C3CCN(C)CC3)c2c1	inactive
CCOCC(O)COc1ccc(NC(=O)CC[S+](C)C)cc1 (stereo not given)	inactive
